Values without a mark were called inactive. A call without a number means that no potency is given here. For some assays here: Potency and affinity values are given separately. Activity calls are given as the source filed them. Unless noted, no rule for the calls is given here.
Legend:
[1] = antimalarial activity against Dd2 strain (AID 2302;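 active = growth inhibition above 50% at the single 2 µM test dose, taken to imply half-maximal potency below 2 µM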); details: P. falciparum Dd2 in RBCs, LDH growth readout, 72 h; at 2 µM; stronger effect = higher value
[2] = human hepatoma cell viability loss – ATP luminescence, cytotoxicity control for P. falciparum antimalarial project, primary screen (AID 2303;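 active = inhibition above 50%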); details: HepG2 viability, 24-48 h, at 10 µM, stronger effect = higher value
[3] = target: L-lactate dehydrogenase (Plasmodium falciparum (isolate CDC / Honduras)) (UniProt Q27743); test: PfLDH activity inhibition – cell lysate, 3D7 strain, counter-screen for P. falciparum growth inhibition project (AID 2304); details: P. falciparum 3D7 crude extract, LDH APAD/NBT absorbance; at 2 µM; stronger effect = higher value
[4] = inhibition of 3D7 malaria parasite growth – strain 3D7 (AID 2306); details: P. falciparum 3D7 erythrocytic growth, LDH absorbance, 72 h; at 2 µM; stronger effect = higher value
[5] = target: Calcium-dependent protein kinase 1 (Plasmodium falciparum (isolate 3D7)) (UniProt P62344); test: PfCDPK1 kinase inhibitors, biochemical, TCAMS library (AID 1159585; cut-off not given, nearly all actives have IC50 up to about 0.98 µM;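 also: inhibitors leave more ATP so luminescence rises with inhibition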); details: recombinant PfCDPK1, Kinase-Glo ATP depletion luminescence
[6] = target: Plasmodium falciparum protein kinase 6 (PK6, PF3D7_1337100) (UniProt Q8IDW1); test: PfPK6 kinase inhibitors, biochemical, TCAMS library (AID 1159586); details: recombinant PfPK6, Kinase-Glo ATP depletion luminescence
[7] = target: Protein kinase 7 (PK7), Plasmodium falciparum 3D7 (PF3D7_0213400) (UniProt Q7YTF7); test: inhibition of Plasmodium PK7 catalytic activity – biochemical, TCAMS antimalarial set, Kinase-Glo luminescence (AID 1159587); details: recombinant PfPK7, Kinase-Glo ATP depletion luminescence
[8] = target: Calcium-dependent protein kinase 4 (Plasmodium falciparum (isolate 3D7)) (UniProt Q8IBS5); test: PfCDPK4 kinase inhibitors, biochemical, TCAMS library (AID 1159588; cut-off not given, nearly all actives have IC50 up to about 0.91 µM); details: recombinant PfCDPK4, Kinase-Glo ATP depletion luminescence
Calcium-dependent protein kinase 4 (Plasmodium falciparum (isolate 3D7)), sequence (Q8IBS5 whole entry, looked up): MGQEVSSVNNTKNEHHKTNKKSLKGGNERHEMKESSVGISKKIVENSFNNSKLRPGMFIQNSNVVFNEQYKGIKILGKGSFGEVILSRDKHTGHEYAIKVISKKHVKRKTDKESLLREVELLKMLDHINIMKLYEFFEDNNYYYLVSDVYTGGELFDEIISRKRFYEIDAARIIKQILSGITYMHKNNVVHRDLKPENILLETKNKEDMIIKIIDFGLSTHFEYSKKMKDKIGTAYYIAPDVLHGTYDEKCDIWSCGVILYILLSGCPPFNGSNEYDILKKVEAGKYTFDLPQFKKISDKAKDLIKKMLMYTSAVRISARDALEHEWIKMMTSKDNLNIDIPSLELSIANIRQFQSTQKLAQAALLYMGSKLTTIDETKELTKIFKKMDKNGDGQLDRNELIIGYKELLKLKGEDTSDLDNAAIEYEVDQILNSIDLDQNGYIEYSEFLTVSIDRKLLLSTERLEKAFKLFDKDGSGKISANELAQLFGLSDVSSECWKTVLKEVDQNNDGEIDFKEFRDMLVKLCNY

L-lactate dehydrogenase (Plasmodium falciparum (isolate CDC / Honduras)), sequence (Q27743 whole entry, looked up): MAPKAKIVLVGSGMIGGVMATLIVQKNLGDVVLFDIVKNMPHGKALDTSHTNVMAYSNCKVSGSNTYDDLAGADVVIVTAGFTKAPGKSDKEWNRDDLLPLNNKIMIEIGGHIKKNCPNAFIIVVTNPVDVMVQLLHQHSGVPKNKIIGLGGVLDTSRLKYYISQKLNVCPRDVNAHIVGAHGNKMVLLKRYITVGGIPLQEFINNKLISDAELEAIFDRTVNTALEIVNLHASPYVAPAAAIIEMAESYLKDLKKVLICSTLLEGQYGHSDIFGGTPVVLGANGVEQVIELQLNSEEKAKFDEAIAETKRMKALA
Plasmodium falciparum protein kinase 6 (PK6, PF3D7_1337100), sequence (Q8IDW1 1-305): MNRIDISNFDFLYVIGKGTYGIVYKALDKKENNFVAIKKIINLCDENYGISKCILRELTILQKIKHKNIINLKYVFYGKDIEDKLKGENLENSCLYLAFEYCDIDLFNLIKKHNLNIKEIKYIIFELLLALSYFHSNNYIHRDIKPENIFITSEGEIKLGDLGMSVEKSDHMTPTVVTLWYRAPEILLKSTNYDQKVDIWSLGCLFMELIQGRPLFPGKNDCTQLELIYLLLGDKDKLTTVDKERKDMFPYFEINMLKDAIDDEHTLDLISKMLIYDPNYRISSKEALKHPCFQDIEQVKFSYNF
Calcium-dependent protein kinase 1 (Plasmodium falciparum (isolate 3D7)), sequence (P62344 whole entry, looked up): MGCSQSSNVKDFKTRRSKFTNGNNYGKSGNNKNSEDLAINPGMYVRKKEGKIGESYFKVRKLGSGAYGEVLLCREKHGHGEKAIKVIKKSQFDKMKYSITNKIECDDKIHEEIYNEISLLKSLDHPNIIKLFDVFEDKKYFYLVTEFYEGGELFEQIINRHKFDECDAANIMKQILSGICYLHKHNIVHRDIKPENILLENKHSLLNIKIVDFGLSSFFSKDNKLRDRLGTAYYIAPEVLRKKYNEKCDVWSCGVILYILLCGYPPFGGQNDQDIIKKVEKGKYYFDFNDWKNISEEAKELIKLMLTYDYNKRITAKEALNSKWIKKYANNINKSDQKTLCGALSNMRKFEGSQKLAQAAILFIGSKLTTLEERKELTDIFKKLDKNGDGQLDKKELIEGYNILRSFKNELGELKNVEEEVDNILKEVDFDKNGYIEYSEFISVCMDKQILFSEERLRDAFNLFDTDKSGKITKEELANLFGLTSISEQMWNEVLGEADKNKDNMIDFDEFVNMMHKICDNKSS
Protein kinase 7 (PK7), Plasmodium falciparum 3D7 (PF3D7_0213400), sequence (Q7YTF7 1-343): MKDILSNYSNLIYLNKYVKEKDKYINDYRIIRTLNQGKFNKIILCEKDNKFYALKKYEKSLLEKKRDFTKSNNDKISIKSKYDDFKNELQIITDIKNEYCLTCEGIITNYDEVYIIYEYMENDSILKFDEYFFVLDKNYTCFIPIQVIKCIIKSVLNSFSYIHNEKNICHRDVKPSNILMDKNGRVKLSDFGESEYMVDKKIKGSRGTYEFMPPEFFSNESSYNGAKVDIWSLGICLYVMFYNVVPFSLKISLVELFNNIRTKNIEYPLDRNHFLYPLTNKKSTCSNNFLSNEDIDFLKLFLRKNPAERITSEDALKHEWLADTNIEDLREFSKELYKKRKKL

Compound | growth inhibition [1] | inhibition [2] | inhibition [3] [%] | growth inhibition [4] | outcome [5] | outcome [6] | outcome [7] | outcome [8]
COc1ccc(-c2ccc(NC(=O)c3cccc(C#N)c3)cc2)cc1CN1CCC(O)CC1 | 84% (active) | 21% | 7 | 101% (active) | inactive | inactive | inactive | inactive
O=C(Nc1ccc(OC2CCN(Cc3ccc(F)cc3)C2)cc1)c1cccs1 (stereo not given) | 92% (active) | 2% | 4 | 94% (active) | inactive | inactive | inactive | inactive
CC1CN(Cc2ccc(-c3cccc(-c4nc5ccc(F)cc5[nH]4)c3)cc2)CC(C)O1 (stereo not given) | 20% | 28% | -3 | 93% (active) | inactive | inactive | inactive | inactive
CCCN1CC[C@@H](CCCc2ccnc3ccc(O)cc23)[C@@H](CC)C1 | 14% | 10% | -2 | 93% (active) | inactive | inactive | inactive | inactive
Cc1cc(N[C@@H](C)C(=O)Nc2ccccc2)nc(NCCc2ccc(F)cc2)n1 | 43% | 33% | -2 | 100% (active) | inactive | inactive | inactive | inactive
Cc1[nH]c(C)c(-c2ccc(OCCn3cnc(Cl)c3Cl)cc2)c(=O)c1Br | 35% | 2% | 2 | 95% (active) | inactive | inactive | inactive | inactive
COc1ccc2nccc([C@@H](O)CN3CCC(NCc4cc5cc(OC(F)(F)F)ccc5[nH]4)CC3)c2c1 | 82% (active) | 49% | 2 | 100% (active) | inactive | inactive | inactive | inactive
CC(CN(C)C)C(=O)Nc1cccc(-c2ccc(-c3nc4ccc(C(F)(F)F)cc4[nH]3)cc2)c1 (stereo not given) | 97% (active) | 26% | -2 | 99% (active) | inactive | inactive | inactive | inactive
CCCCNCc1ccc(-c2nc(CN(CCCn3ccnc3)C(=O)N[C@@H]3C[C@H]3c3ccccc3)cs2)cc1 | 34% | 21% | 3 | 100% (active) | inactive | inactive | inactive | inactive
Cc1[nH]c(C)c(-c2ccc(C#Cc3ccc(F)cc3F)cc2)c(=O)c1Br | 98% (active) | 11% | -1 | 97% (active) | inactive | inactive | inactive | inactive
CCCCCCCCNCCCSCCCNCCCCCCCC | 47% | 63% (active) | -3 | 97% (active) | inactive | inactive | inactive | inactive
COc1ccc(NC(=O)[C@H](CC(C)C)Nc2ccnc(NCCc3ccc(F)cc3)n2)cc1 | 22% | -6% | -2 | 86% (active) | inactive | inactive | inactive | inactive
COc1ccc2nccc(NN=CC=Cc3ccccc3)c2c1 | 99% (active) | 11% | -3 | 101% (active) | inactive | inactive | inactive | inactive
COCCn1c(C)cc(C(=O)CN2C(=O)NC(C)(c3ccc(C(C)(C)C)cc3)C2=O)c1C (stereo not given) | 96% (active) | 7% | 1 | 97% (active) | inactive | inactive | inactive | inactive
CCCOc1cc(OCCC)cc(-c2cc(=O)c3ccccc3[nH]2)c1 | 96% (active) | 33% | -2 | 99% (active) | inactive | inactive | inactive | inactive
COc1c(C(=O)NC2CCN(Cc3ccccc3)C2)cnc2ccccc12 (stereo not given) | 12% | 2% | -4 | 86% (active) | inactive | inactive | inactive | inactive
FC(F)(F)c1cccc(Nc2nc3ccccc3nc2Nc2cccc(C(F)(F)F)c2)c1 | 100% (active) | 45% | 2 | 101% (active) | inactive | inactive | inactive | inactive
Cc1noc(C)c1-c1ccc2c(Nc3ccc(C#N)cc3)c(C(N)=O)cnc2c1 | 73% (active) | 6% | 7 | 97% (active) | inactive | inactive | inactive | inactive
Nc1nc(N)c2c3c(cnc2n1)CCCC3 | -4% | 61% (active) | -4 | 95% (active) | inactive | inactive | inactive | inactive
CO/C(=C\C=C\c1cc2cc(Cl)c(Cl)cc2[nH]1)C(=O)NCCCN1CCN(c2cccc(OCC(=O)Nc3ccccc3)c2)CC1 | 81% (active) | 49% | -1 | 100% (active) | inactive | inactive | inactive | inactive

Compound | growth inhibition [1] | inhibition [2] | inhibition [3] [%] | growth inhibition [4] | outcome [5] | outcome [6] | outcome [7] | outcome [8]
COc1ccc(C2CC(c3cccs3)=NN2C(=O)CNc2cccc(C#N)c2)cc1OC (stereo not given) | 35% | 8% | -4 | 87% (active) | inactive | inactive | inactive | inactive
O=C(NC1CCN(CCCc2ccccc2)CC1)c1ccc(-c2cccc(C(F)(F)F)c2)s1 | 47% | 93% (active) | 1 | 95% (active) | inactive | inactive | inactive | inactive
O=C(NCc1cccc2ccccc12)C(c1cc2ccccc2o1)N1CCN(C(c2ccccc2)c2ccccc2)CC1 (stereo not given) | 90% (active) | -3% | -2 | 99% (active) | inactive | inactive | inactive | inactive
COc1ccc(-c2nc3cccnc3n2CC(=O)Nc2c(C)cc(C)cc2C)c(OC)c1 | 21% | 77% (active) | 1 | 91% (active) | inactive | inactive | inactive | inactive
NC(N)=Nc1nc(-c2cccc(NC(=O)CCCCCCCON3C(N)=NC(N)=NC34CCCCC4)c2)cs1 | 89% (active) | 1% | -8 | 96% (active) | inactive | inactive | inactive | inactive
COCCCNc1nc2cc(OC)c(OC)cc2c2nc(-c3ccccc3)nn12 | 97% (active) | 6% | -6 | 95% (active) | inactive | inactive | inactive | inactive
O=C(Nc1ccc(C(F)(F)F)cc1)c1cc(Br)cnc1NCCCn1ccnc1 | 98% (active) | 32% | 2 | 99% (active) | inactive | inactive | inactive | inactive
CCC[C@@H]([C@@H](CC(C)C)C(=O)N[C@@H](CCCCNC(=O)c1cccc(OC)c1)C(=O)Nc1nccs1)N(O)C=O | 99% (active) | 5% | -4 | 100% (active) | inactive | inactive | inactive | inactive
Cc1onc(-c2ccccc2Cl)c1C(=O)Nc1cc(Cl)c(Cl)cc1Cl | 57% (active) | 3% | 7 | 90% (active) | inactive | inactive | inactive | inactive
Nc1cc(C=Cc2ccc([N+](=O)[O-])o2)nc2ccccc12 | 81% (active) | 100% (active) | 4 | 93% (active) | inactive | inactive | inactive | inactive
COc1ccc(-c2ccc(NC(=O)c3cccc(F)c3)cc2)cc1CN1CCCN(C)CC1 | 49% | 32% | -1 | 100% (active) | inactive | inactive | inactive | inactive
COc1cc(C)nc2ccc(NC(=O)c3cc(C(F)(F)F)cc(C(F)(F)F)c3)cc12 | 99% (active) | 16% | 0 | 101% (active) | inactive | inactive | inactive | inactive
COc1ccc(Nc2nccc(N3CCC(NC(=O)c4cc5ccccc5s4)C3)n2)cc1 (stereo not given) | 86% (active) | 1% | 4 | 99% (active) | inactive | inactive | inactive | inactive
CCCCCCc1c(C)[nH]c2cc(OC)ccc2c1=O | 97% (active) | 10% | 3 | 97% (active) | inactive | inactive | inactive | inactive
COc1ccc(NC(=O)[C@H](CC(C)C)Nc2ccnc(Nc3ccccc3)n2)cc1 | 32% | -7% | 3 | 92% (active) | inactive | inactive | inactive | inactive
CCN(CC)CCN(Cc1ccc(-c2ccc(C(F)(F)F)cc2)cc1)C(=O)Cn1c(CCc2ccc(F)c(F)c2)nc(=O)c2ccccc21 | 62% (active) | 31% | 3 | 99% (active) | inactive | inactive | inactive | inactive
CC(C)C[C@H]1c2[nH]c3ccc(Cl)cc3c2CCN1C(=O)CCc1ccccc1 | 81% (active) | -2% | 6 | 95% (active) | inactive | inactive | inactive | inactive
CC(C)Cc1cn(-c2nc(C(=N)N)cs2)c2cc(Cl)ccc12 | 98% (active) | 98% (active) | -1 | 100% (active) | inactive | inactive | inactive | inactive
CC(CNCc1cn(Cc2cc(Br)cc(Br)c2)c2ccccc12)CNc1cc(=O)c2ccccc2[nH]1 (stereo not given) | 50% (active) | 10% | 6 | 100% (active) | inactive | inactive | inactive | inactive
Cc1cc(NN=Cc2ccccc2[N+](=O)[O-])c2cc(F)ccc2n1 | 100% (active) | 18% | -3 | 102% (active) | inactive | inactive | inactive | inactive

Source: PubChem BioAssay
